Screening data (PubChem BioAssay)
Shown are actives, neighbours in structure and some others; about 3% of the full set was active somewhere.
Mtb FBA inh – Mtb FBA enzyme inhibitors, primary screen, biochemical, fluorescence, strain H37Rv | Fructose-bisphosphate aldolase (Mycobacterium tuberculosis (strain ATCC 25618 / H37Rv)), … | purified M. tuberculosis FBA, fluorescence read-out | inhibition, % at 1 µM | 360,000 tested, 2.3% active; in the data active = inhibition above about 27%
Target sequence (P9WQA3 whole entry, looked up): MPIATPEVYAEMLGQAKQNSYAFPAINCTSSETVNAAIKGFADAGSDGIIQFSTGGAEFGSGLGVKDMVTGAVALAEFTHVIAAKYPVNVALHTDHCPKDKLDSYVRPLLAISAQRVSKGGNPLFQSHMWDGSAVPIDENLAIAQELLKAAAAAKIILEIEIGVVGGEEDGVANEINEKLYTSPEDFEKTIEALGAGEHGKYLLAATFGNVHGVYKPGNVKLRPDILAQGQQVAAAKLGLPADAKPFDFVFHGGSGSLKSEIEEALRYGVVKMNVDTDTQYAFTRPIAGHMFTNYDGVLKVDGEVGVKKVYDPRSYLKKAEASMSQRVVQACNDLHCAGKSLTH
GDH-TPI inh – GDH-TPI coupling enzyme inhibitors, primary screen, artefact control for M. tuberculosis FBA inhibitor project, biochemical, absorbance, full deck. inhibition, % at 4.8 µM. GDH-TPI coupled enzyme counterscreen, NADH absorbance. 360,000 tested, 1.2% active. AID 588335, 2011; in the data active = inhibition above about 30%
BH1578 lux ind – inducers of Vibrio cholerae quorum light production without autoinducers, primary screen, BH1578 luxS cqsA deficient, single point; V. cholerae BH1578 lux reporter, luminescence, 6 h; activation, % at 18.7 µM; 350,000 tested, 0.16% active; AID 588436, 2011; in the data active = activation mostly above about 9.7%, no sharp cut-off
Mtb BioA inh – M. tuberculosis BioA enzyme inhibitors, primary screen, biochemical, plate reader, single point, HTS; 7,8-diaminopelargonic acid synthase BioA (Mycobacterium tuberculosis); purified M. tuberculosis BioA enzyme; inhibition, % at 9.99 µM; 360,000 tested, 0.096% active; AID 602481, 2012; in the data active = inhibition above about 40%
A number is an active result.

How did CO[C@@H]1CN(C)C(=O)c2ccc(NC(=O)Nc3c(C)noc3C)cc2OC[C@H](C)NC[C@@H]1C do in these assays?
Mtb BioA inh: inactive

What do the screens show for `COc1ccc(C(=O)NCCCn2ccnc2)cc1[N+](=O)[O-]`?
Mtb FBA inh: inactive; GDH-TPI inh: 32.3; BH1578 lux ind: inactive

What do the screens show for `O=c1nc2scc(-c3ccccc3)n2c2ccccc12`?
Mtb FBA inh: inactive; GDH-TPI inh: 36; BH1578 lux ind: inactive; Mtb BioA inh: inactive

Results for COc1ccc2[nH]c(C)cc(=O)c2c1 ?
Mtb FBA inh: inactive; GDH-TPI inh: inactive; Mtb BioA inh: inactive

What do the screens show for `CCN(CC)c1ccc2c(Cl)c(Br)c(=O)oc2c1`?
Mtb FBA inh: inactive; GDH-TPI inh: inactive; BH1578 lux ind: inactive

What do the screens show for `O=C(Nc1ccc(C(=O)O)cc1)/C(=C\c1ccco1)NC(=O)c1ccc(Br)cc1`?
Mtb FBA inh: inactive; GDH-TPI inh: 40; BH1578 lux ind: inactive; Mtb BioA inh: inactive

What do the screens show for `CCOc1ccccc1C(=O)N[C@H](C(=O)Nc1nc2c(s1)CCCC2)C(C)C`?
Mtb FBA inh: inactive; GDH-TPI inh: inactive; BH1578 lux ind: inactive

How did Cc1ccc(S(=O)(=O)CCC(=O)Oc2ccc3c(C)cc(=O)oc3c2)cc1 do in these assays?
Mtb FBA inh: active; GDH-TPI inh: inactive; BH1578 lux ind: inactive

How did CC1Cc2nc(SCC(=O)NCc3ccccc3)n(Cc3ccccc3)c(=O)c2S1 (configuration not stated) do in these assays?
Mtb FBA inh: inactive; GDH-TPI inh: 34; BH1578 lux ind: inactive; Mtb BioA inh: inactive

How did N#Cc1ccc(OCC(=O)NC2CCCCCC2)cc1 do in these assays?
Mtb FBA inh: inactive; GDH-TPI inh: inactive; BH1578 lux ind: inactive; Mtb BioA inh: inactive

How did Cc1ccc(S(=O)(=O)Nc2ccccc2C(=O)Nc2nc(-c3ccc(F)cc3)cs2)cc1 do in these assays?
Mtb FBA inh: 35; GDH-TPI inh: inactive; BH1578 lux ind: inactive; Mtb BioA inh: inactive

Results for Cc1c(C)c2cc(Cl)c(O)c(CN3CCN(C)CC3)c2oc1=O ?
Mtb FBA inh: active; GDH-TPI inh: inactive; BH1578 lux ind: inactive; Mtb BioA inh: inactive

What do the screens show for `O=C(c1ccccc1F)N1CC[C@@H]2[C@H](CO)Nc3ccc(-c4ccccc4)cc3[C@@H]21`?
Mtb BioA inh: inactive

What do the screens show for `CSc1n[nH]c2nc3c(c(=O)n12)C1(CCCC1)Cc1ccccc1-3`?
Mtb FBA inh: inactive; GDH-TPI inh: inactive; BH1578 lux ind: inactive; Mtb BioA inh: inactive

How did COc1ccc(C2CC(c3ccc(F)cc3)=NN2c2ccccc2)cc1OC (configuration not stated) do in these assays?
Mtb FBA inh: inactive; GDH-TPI inh: inactive; BH1578 lux ind: inactive; Mtb BioA inh: inactive

Results for C=CCNc1oc(-c2ccc(-c3ccccc3)cc2)nc1C#N ?
Mtb FBA inh: inactive; GDH-TPI inh: inactive; BH1578 lux ind: inactive; Mtb BioA inh: inactive

What do the screens show for `COc1ccc2cc(/C(C)=N/NC(=O)C3CC3)ccc2c1`?
Mtb FBA inh: active; GDH-TPI inh: inactive; BH1578 lux ind: inactive

What do the screens show for `Cc1c(CC(=O)N2CCN(C(=O)C3COc4ccccc4O3)CC2)c(=O)oc2cc(O)cc(O)c12` (configuration not stated)?
Mtb FBA inh: 177; GDH-TPI inh: inactive; BH1578 lux ind: inactive; Mtb BioA inh: inactive

What do the screens show for `CC(C)NC(=O)N(C)C[C@@H]1Oc2ccc(NC(=O)CCN3CCOCC3)cc2C(=O)N([C@H](C)CO)C[C@@H]1C`?
Mtb BioA inh: inactive

What do the screens show for `CCOc1ccc(-n2c(O)c(C=Nc3ccc(N4CCOCC4)cc3)c(=O)[nH]c2=O)cc1`?
Mtb FBA inh: inactive; GDH-TPI inh: 31.7; BH1578 lux ind: inactive

How did Nc1nc(NCCN2CCOCC2)nc(NCc2ccccc2)c1[N+](=O)[O-] do in these assays?
Mtb FBA inh: inactive; GDH-TPI inh: 48.3; BH1578 lux ind: inactive; Mtb BioA inh: inactive

How did COc1ccc(C2CC(c3ccccc3)=NN2c2ccc(S(N)(=O)=O)cc2)cc1 (configuration not stated) do in these assays?
Mtb FBA inh: active; GDH-TPI inh: inactive

Results for Cc1c(N2C(=O)c3ccccc3C2=O)c(=O)n(-c2ccccc2)n1C ?
Mtb FBA inh: inactive; GDH-TPI inh: inactive; BH1578 lux ind: 17; Mtb BioA inh: inactive

What do the screens show for `COc1ccc(CNC(=O)c2cnc3cc(C)ccn3c2=O)cc1`?
Mtb FBA inh: inactive; GDH-TPI inh: inactive; BH1578 lux ind: inactive; Mtb BioA inh: inactive

What do the screens show for `O=C(CN1C(=O)S/C(=C\C=C\c2ccccc2)C1=O)Nc1cccc(O)c1`?
Mtb FBA inh: inactive; GDH-TPI inh: 31.7; BH1578 lux ind: inactive; Mtb BioA inh: inactive

How did C[C@@H]1CN([C@@H](C)CO)C(=O)CCCn2nncc2CO[C@@H]1CN(C)Cc1ccc(O)cc1 do in these assays?
Mtb BioA inh: inactive

Results for CC(C)=CC(=O)Nc1cccc(S(=O)(=O)NC2=NCCCCC2)c1 ?
Mtb FBA inh: inactive; GDH-TPI inh: inactive; BH1578 lux ind: inactive; Mtb BioA inh: inactive

What do the screens show for `CC(C)OC(=O)C1C2C=CC3(CN(Cc4cccs4)C(=O)C13)O2` (configuration not stated)?
Mtb FBA inh: 122.7; GDH-TPI inh: inactive; BH1578 lux ind: inactive; Mtb BioA inh: inactive

Results for C[C@@H]1CN([C@H](C)CO)C(=O)Cc2cc(NC(=O)NC3CCCCC3)ccc2O[C@@H]1CN(C)Cc1ccc(-c2ccccc2)cc1 ?
Mtb BioA inh: inactive

Results for CCN(C(=O)CN1C(=O)S/C(=C\c2ccc(Cl)cc2)C1=O)C1CCS(=O)(=O)C1 (configuration not stated) ?
Mtb FBA inh: inactive; GDH-TPI inh: 33.9; BH1578 lux ind: inactive; Mtb BioA inh: inactive

Results for CCN1c2ccccc2-c2nc3ccccc3n2C1c1cccs1 (configuration not stated) ?
Mtb FBA inh: active; GDH-TPI inh: inactive; BH1578 lux ind: inactive

What do the screens show for `COC(=O)c1cc(NC(=O)CSc2nnc(CN3CCOCC3)n2C)ccc1Cl`?
Mtb FBA inh: inactive; GDH-TPI inh: inactive; BH1578 lux ind: inactive; Mtb BioA inh: inactive

What do the screens show for `CCOc1ccc(-n2nc3ccc(NC(=O)c4ccc5c(c4)OCCO5)cc3n2)cc1`?
Mtb FBA inh: inactive; GDH-TPI inh: inactive; BH1578 lux ind: inactive

How did Cc1ccc(CNC(=O)C2CCCN(S(=O)(=O)c3c(C)noc3/C=C/N(C)C)C2)cc1 (configuration not stated) do in these assays?
Mtb FBA inh: inactive; GDH-TPI inh: 52; BH1578 lux ind: inactive

How did OCCCc1nc2n(n1)C(c1ccccc1)C=C(c1ccc(F)cc1)N2 (configuration not stated) do in these assays?
Mtb FBA inh: inactive; GDH-TPI inh: inactive; BH1578 lux ind: inactive

Results for Cc1nc2ccccn2c1C(=O)N/N=C/c1cc(C)n(-c2ccc(Br)cc2)c1C ?
Mtb FBA inh: inactive; GDH-TPI inh: 36.9; BH1578 lux ind: inactive; Mtb BioA inh: inactive

How did Cc1cc(C)cc(Cn2c3ccc(NC(=O)NCc4ccc(F)cc4)cc3c(=O)n2C)c1 do in these assays?
Mtb FBA inh: 133; GDH-TPI inh: inactive; BH1578 lux ind: inactive; Mtb BioA inh: inactive

What do the screens show for `O=C(COc1ccc2oc(-c3ccco3)cc(=O)c2c1)N1CCCCC1`?
Mtb FBA inh: 157; GDH-TPI inh: 51; BH1578 lux ind: inactive

How did Cc1ccc(C)c(S(=O)(=O)N2CCN(C(C(=O)Nc3ccc(F)cc3)c3ccccc3)CC2)c1 (configuration not stated) do in these assays?
Mtb FBA inh: inactive; GDH-TPI inh: inactive; BH1578 lux ind: inactive
